In the library only some 11% were active in any assay of this set; here they are far more common.
VACV mCherry inh – vaccinia inhibition (mCherry reporter); AID 720579; Potency, µM (titrated, usually from 36.5 µM), for the others: at the highest dose activity change, negative = inhibition, hits mostly inhibitors; 0.63% of 310,000 active; Vaccinia virus mCherry reporter infection, fluorescence; calls by dose curve; tested in A549 cells; further: on the % scale 0 is the no-effect control and ±100 the full control effect; nearly all actives have a fitted effect of over 35% in size
VACV Venus inh – inhibitors of vaccinia virus (Venus reporter); 0.46% of 330,000 active; Potency, µM (highest dose often 36.5 µM), without a hit: at the top dose activity change, negative = inhibition, usual class: inhibitors; Vaccinia virus Venus reporter expression, fluorescence; calls by dose curve; tested in A549 cells; further: on the % scale 0 is the no-effect control and ±100 the full control effect; nearly all actives have a fitted effect of over 30% in size
HCV inhibitor – inhibitors of hepatitis C virus infection; Huh7.5.1 HCVcc-Cre infection, luciferase reporter, 44 h; Potency, µM (series often up to 41.8 µM), without a hit: top-dose activity change, negative = inhibition, hits mostly inhibitors; 3.4% of 340,000 active; further: on the % scale 0 is the no-effect control and ±100 the full control effect
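1,000 cells/well; 4 h culture; + compound; + HCVcc-Cre (~0.5 moi); 44 h; luciferase substrate, RT 15 min; read 15 sec.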
Pf growth 96h – inhibits malaria parasite growth, 96 h; 6.9% of 320,000 active; Potency, µM (doses to about 28.7 µM), inactives show top-dose activity change, negative = inhibition, usual class: inhibitors; P. falciparum luciferase reporter growth, 96 h; AID 504834; further: on the % scale 0 is the no-effect control and ±100 the full control effect
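Infected RBCs, 2% Hct / 0.05% parasitemia final; luciferase-reporter P. falciparum; cpd 96 h, 37 C, 5% CO2; luciferase detection reagent; luminescence.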
NS1 function inh – blocks influenza NS1 protein function; Potency, µM (series often up to 46.1 µM), for inactives: at the highest dose activity, positive = more growth; 0.4% of 270,000 active; AID 2326; calls by dose curve; further: actives are rising curves; nearly all actives have a fitted effect of over 50% in size
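OD600 was taken as the measure of yeast growth restored by compound in an NS1-expressing S. cerevisiae strain. Cells had been washed out of glucose medium and diluted 1:100 into galactose -URA medium, pH 6.0.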
Pf growth 48h – inhibits P. falciparum growth in the first generation, 48 h | P. falciparum luciferase growth in erythrocytes, 48 h | Potency, µM (doses to about 28.7 µM), without a hit: top-dose activity change, negative = inhibition, most hits filed as inhibitors | 5.9% of 310,000 active; further: on the % scale 0 is the no-effect control and ±100 the full control effect
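Here the parasites carry a stable luciferase gene and grow inside erythrocytes in Albumax-based RPMI medium with compound for one erythrocytic cycle. Activity is scored as loss of luminescent signal.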
The depositor's hits bear a star; i = inactive; u = inconclusive; x = no result given; [ ] = another dose, or the depositor's remark. Unless noted, the call rests on the fitted dose curve; in most records, active means well fitted inhibition curve with a large enough effect; inconclusive means small, poorly fitted or top-dose-only effect, or another doubt; inactive means no such curve, though single readings can be large or run the other way. Potency means the concentration at half of the fitted maximal effect.

SMILES | VACV mCherry inh | VACV Venus inh | HCV inhibitor | Pf growth 96h | NS1 function inh | Pf growth 48h
CCCn1c(NC(=O)C2COc3ccccc3O2)nc2ccccc21 (stereo not drawn) | x | x | -16% | u | 2% | 9.3µM*
COc1cc2c(c(OC)c1OC)-c1ccc(NC(=O)c3ccccc3)c(=O)cc1[C@@H](NC(C)=O)CC2 | -11% | -2% | 14% | u | 5% | 9.3µM*
CCOc1ccc(-n2c(CC)nc3c(cnn3-c3ccc(Cl)cc3)c2=O)cc1 | -10% | -9% | x | x | x | x
O=C(C[n+]1ccccc1)Nc1nc2ccccc2s1 | -13% | -3% | 15% | -11% | -1% | 18%
CCN(CC)S(=O)(=O)c1cc([N+](=O)[O-])ccc1NNC(=O)Nc1ccc(Cl)c(Cl)c1 | u | 16µM* | u | -98% | 24% | x
CCOc1ccc(NC(=O)N2CCC(C(N)=O)(N3CCCCC3)CC2)cc1 | 8% | 7% | 6% | 13µM* | -2% | 2%
CN(C(=O)CSc1nc(-c2ccccc2)cn1N)C(c1ccccc1)c1ccccc1 | -10% | -24% | 2% | x | 18% | 12µM*
COc1ccccc1NC(=O)CC(=O)CSc1nnc(-c2ccc(C)cc2)n1C | x | x | -17% | 1% | u | 12µM*
O=C(/C=C/c1cccc(F)c1)OCC(=O)N1CCc2ccccc21 | x | x | -8% | x | x | x
O=C(OCC#CCSc1nnc(-c2ccccc2)o1)c1cc2ccccc2o1 | 0% | -16% | 16% | x | 10% | 11%
CC(=O)N1CC(C)Sc2ccc(S(=O)(=O)NC(C)c3ccccc3)cc21 (stereo not drawn) | -8%[7.34 µM] | -6%[7.34 µM] | u | 13µM* | 2% | -3%
COc1ccc(CC2(CO)CCN(S(=O)(=O)c3c(C)nn(C)c3Cl)CC2)cc1 | i | -10% | 8% | -1% | -8% | -8%
Cc1cc(C)c2cc3c(N)c(C(=O)N4CCOCC4)sc3nc2c1 | -14% | -7% | u | u | 4% | u
COc1ccc(CN(C)C2c3ccccc3-c3ccccc32)cc1 | -14% | -19% | -3% | 12µM* | -7% | u
CN1CCC[C@@H]1c1cccnc1 | x | x | x | 15µM* | x | -6%
Cc1ccc(S(=O)(=O)Nc2ccc3c(c2)nc2n3CCN(Cc3ccccc3)C2)cc1 | x | x | 16µM* | u | u | u
O=C1C2C(C(=O)N1CC1CCCO1)C1C=CC2C12CC2 (stereo not drawn) | x | -2% | 13% | x | 9% | -1%
O=C(O)CSCC(=O)N1CCN(c2ccnc3cc(Cl)ccc23)CC1 | x | x | -10% | u | -1% | u
NC(=O)CSc1ccc(Br)cc1 | -14% | -2% | 4% | u | 4% | 7%
COC(=O)c1cccc([N+](=O)[O-])c1CN1CCCC(C(N)=O)C1 (stereo not drawn) | 1% | 3% | -5% | 24% | x | 255%
COc1cc(/C=N/NC(=O)COc2cc(C)cc(C)c2)ccc1OS(=O)(=O)c1ccc(C)cc1 | i | -23% | u | 0% | u | 16%
Cc1ccc(C(C(=O)NCc2ccco2)N(Cc2ccco2)C(=O)CNC(=O)c2ccco2)cc1 (stereo not drawn) | -25% | u | 19% | 6.6µM* | -7% | -5%
COc1ccccc1C(=O)Nc1ccc2c(c1)nc1n2CCN(Cc2ccccc2)C1 | -13% | -27% | u | u | x | u
CC(=O)c1cc(C(C)=O)c(C)[n+](C)c1C | -8% | 4% | 1% | 24% | 1% | 10µM*
Cc1ccc2[nH]c(=O)c(CN(CC3CCCO3)S(=O)(=O)c3c(C)ccc4nsnc34)cc2c1 (stereo not drawn) | x | x | -19% | u | 6% | u
SMILES | VACV mCherry inh | VACV Venus inh | HCV inhibitor | Pf growth 96h | NS1 function inh | Pf growth 48h
S=C(NCCc1ccccc1)N1CCn2cccc2C1c1cccnc1 (stereo not drawn) | -10% | -2% | u | 10µM* | x | 12µM*
COC(=O)C1=C(C)N(Cc2ccccc2)C(=NCc2ccc3c(c2)OCO3)N[C@H]1c1ccccc1 | -13% | -29% | u | u | 4% | 18%
Cc1cc(=O)oc(C)c1C(=O)OCC(=O)c1ccc(Br)cc1 | x | -18% | -14% | u | 1% | -20%
CC1SC(c2ccccc2)N(CC(O)c2ccc([N+](=O)[O-])cc2)C1=O (stereo not drawn) | x | x | 3% | 75% | x | 12µM*
CCN1C(C(=O)c2ccccc2)=C(NC(=O)c2ccc(Cl)cc2)c2ccccc2S1(=O)=O | i | -12% | x | x | x | x
Cc1ccc(-c2nc3c(cnn3-c3ccccc3)c(=O)n2-c2ccc(Cl)cc2)cc1 | -11% | -4% | x | x | x | x
COc1cc2[nH]c3c(=O)n(CCN4CCOCC4)cnc3c2cc1OC | i | -8% | -8% | 19% | 5% | -12%
O=[N+]([O-])c1ccc(S(=O)(=O)Nc2nc3ccccc3nc2Nc2ccccc2)cc1 | 7% | -4% | u | 16% | x | u
COc1ccccc1-c1nc(C#N)c(N2CCc3ccccc3C2)o1 | x | x | 11µM* | u | -13% | -30%
CN(C)CC(=O)c1c(N)n(Cc2ccccc2)c(=O)n(C)c1=O | -8% | -12% | 7% | 7% | x | 3%
COC(=O)c1ccc(NC(=O)CN2CCN(S(=O)(=O)c3ccc(Br)cc3)CC2)cc1 | -15% | -13% | u | 9.3µM* | -30% | -3%
COc1cccc(C(=O)NC(c2ccc(Cl)cc2)c2cc(Cl)c3cccnc3c2O)c1 (stereo not drawn) | 10µM* | u | x | x | x | x
COCCCNC(=O)C1CCC(CNS(=O)(=O)c2ccc3c(c2)CC(C)N3C(=O)C2CC2)CC1 (stereo not drawn) | -10% | -7% | 6% | 13µM* | -18% | -4%
Cc1ccc(OCC(=O)Nc2ccccc2N2CCCC2)c(C)c1 | -3% | -4% | u | 11%[5.75 µM] | -32% | 12µM*
CC1CCN(S(=O)(=O)c2ccc3c(c2)N(CC(=O)NCC(C)c2ccccc2)C(=O)CO3)CC1 (stereo not drawn) | -9% | 0% | x | x | x | x
O=C(Nc1ccc2c(c1)ncn2-c1ccccc1)c1ccco1 | x | x | -15% | 3% | -57% | -16%
O=C(NC(NC(=S)N1CCOCC1)C(Cl)(Cl)Cl)c1ccc(Cl)cc1 (stereo not drawn) | -13% | 0% | u | -5% | 9% | u
O=C(NCc1ccccc1)C1=C[C@@H](c2ccc(Br)cc2)C[C@@H](OCc2ccc(CO)cc2)O1 | -26% | u | u | -14% | 5% | u
CCOc1ccc(NC(=O)CCCn2nc(C)c3c(C)n(-c4ccccc4)nc3c2=O)cc1 | x | x | -11% | 12µM* | -3% | u
CC[C@@]12C(=O)N(c3cccc(Cl)c3)C(=O)N1[C@H](c1ccc(Br)cc1)[C@@H]1C(=O)N(C(C)(C)C)C(=O)[C@@H]12 | -9% | -30% | -13% | u | x | 9.3µM*
COc1ccccc1N(C)S(=O)(=O)c1ccc(C(=O)NC(C)(C)C)cc1 | -11% | -3% | -6% | u | 8% | x
COc1cnc(-c2ccccn2)[nH]c1=O | -14% | 0% | 14% | 5.9µM* | x | 0%
